These results are taken from PubChem BioAssay (NCATS).

Common to all, as to assay: qHTS profiling for inhibitors of Plasmodium falciparum proliferation (AID 504749); note: nearly all actives have a fitted effect of over 60% in size
Holding throughout (conditions): P. falciparum in erythrocytes, SYBR Green DNA, 72 h; series mostly up to 28.7 µM
In general terms: qHTS replaces the single test concentration by a dilution series.

The test system of assay [1] is CP194. Put shortly:
(§1)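 SYBR Green fluorescence (ex 485 nm, em 535 nm) reports parasite DNA after 72 h compound exposure of infected red cells at 0.3% parasitemia, 2.5% hematocrit; signal normalized to 0.29 uM artemisinin and vehicle wells.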

The test system of assay [2] is CP201. A digest of the protocol:
as §1

Assay [3] relates to CP203. Put shortly: as §1
For assay [4], the system named is CP211. A digest of the protocol:
as §1

Assay [5] concerns CP215. A digest of the protocol:
as §1

Assay [6] has as its system CP217. Put shortly:
as §1

Assay [7] concerns CP237. Put shortly: as §1
Assay [8] has as its system CP238. A digest of the protocol:
as §1

Assay [9] deals with CP247. Put shortly: as §1
Assay [10] deals with CP250. Put shortly: as §1
Assay [11] has as its system CP252. Put shortly:
as §1

For assay [12], the system named is CP256. A digest of the protocol:
as §1

In assay [13] the test system is CP260. A digest of the protocol:
as §1

The test system of assay [14] is CP262. Put shortly: as §1
Assay [15] has as its system CP265. A digest of the protocol:
as §1

The test system of assay [16] is CP268. A digest of the protocol:
as §1

The test system of assay [17] is CP269. Put shortly:
as §1

For assay [18], the system named is CP286. A digest of the protocol:
as §1

Assay [19] concerns CP291. Put shortly: as §1
The test system of assay [20] is CP266. A digest of the protocol:
as §1

Results filed as inconclusive are left out. Active and inactive are the calls of the source. Calls come from the whole dose curve; as a rule, active = well fitted inhibition curve with a large enough effect; inconclusive = small, poorly fitted or top-dose-only effect; inactive = flat fitted curve, though single readings scatter.
Potency is the fitted concentration of half-maximal effect.

As for `CCCCCCOC(=O)c1cccnc1`, the Potency entry in [1], in [2], in [3], in assay [4], in assay [5] and in assay [6] was “inactive” in each case. Besides, the Potency entry in [7], in assay [8], in [9], in [10], in [11] and in assay [12] was “inactive” in each case. The Potency entry in [13], in assay [14], in assay [15], in [16], in assay [17] and in assay [18] was “inactive” each time. In [19], the Potency result is “inactive”.
Take `CCOC(=O)[C@@H](N)CS`: the Potency entry in assay [1], in assay [2], in assay [3], in [4], in [5] and in [6] was “inactive” each time. In addition, the Potency entry in assay [7], in [8], in assay [9], in assay [10], in [11] and in assay [12] was “inactive” each time. In addition, the Potency result in assay [13], in assay [14], in assay [15], in assay [20], in assay [16] and in [17] was “inactive” each time. Also, the Potency result in assay [18] and in assay [19] was “inactive” each time.
Regarding `CC(O)CN(C)C` (centres undefined), the Potency entry in [1], in assay [2], in assay [3], in assay [4], in assay [5] and in assay [6] was “inactive” each time. The Potency entry in assay [7], in assay [8], in assay [9], in assay [10], in [11] and in assay [12] was “inactive” in each case. The Potency result in assay [13], in assay [14], in assay [15], in assay [16], in assay [17] and in assay [18] was “inactive” throughout. Besides, the Potency result in [19] was “inactive”.
`C=C1C(CCl)(CCl)C2(Cl)C(Cl)C(Cl)C1(Cl)C2(Cl)Cl` (centres undefined): the Potency was 6.75 µM (active) in assay [1]; 13.5 µM (active) in [2]; 3.79 µM (active) in assay [3]; 12 µM (active) in assay [4]; 3.79 µM (active) in [5]; 3.16 µM (active) in assay [6]. Besides, the Potency is 3.16 µM (active) in [7]; 3.16 µM (active) in [8]; 3.16 µM (active) in assay [9]; 1.12 µM (active) in assay [10]; 3.16 µM (active) in assay [11]; 3.55 µM (active) in [12]. The Potency in [13] is 3.55 µM (active); in assay [14], 4.78 µM (active); in assay [15], 3.55 µM (active); in [16], 4.26 µM (active); in [17], 4.26 µM (active); in [18], 3.55 µM (active). The Potency in [19] is 4.26 µM (active).
In the case of `Cc1cccc(C)c1NC(=O)C1CCCCN1C` (centres undefined), the Potency entry in assay [1], in assay [2], in assay [3], in assay [4], in assay [5] and in [6] was “inactive” throughout. Besides, the Potency entry in assay [7], in assay [8], in [9], in [10], in assay [11] and in assay [12] was “inactive” in each case. Also, the Potency entry in [13], in [14], in assay [15], in assay [16], in assay [17] and in assay [18] was “inactive” each time. In addition, the Potency entry in assay [19] is “inactive”.
Turning to `OC[C@H]1O[C@@](CO)(O[C@H]2O[C@H](CO)[C@@H](O)[C@H](O)[C@H]2O)[C@@H](O)[C@@H]1O`, the Potency result in [1], in assay [2], in assay [3], in assay [4], in assay [5] and in assay [6] was “inactive” in each case. Besides, the Potency entry in [7], in [8], in [9], in assay [10], in assay [11] and in [12] was “inactive” in each case. Further, the Potency result in [13], in assay [14], in [15], in [20], in assay [16] and in assay [17] was “inactive” each time. The Potency result in [18] and in [19] was “inactive” in each case.
On to `CNC(=O)c1c(I)c(C(=O)NCC(=O)Nc2c(I)c(C(=O)O)c(I)c(C(=O)NCCO)c2I)c(I)c(N(C)C(C)=O)c1I`, for which the Potency entry in [1], in assay [2], in [3], in assay [4], in [5] and in assay [6] was “inactive” in each case. Moreover, the Potency entry in [7], in assay [8], in assay [9], in assay [10], in assay [11] and in assay [12] was “inactive” each time. The Potency result in assay [13], in assay [14], in [15], in assay [20], in [16] and in assay [17] was “inactive” in each case. In addition, the Potency result in [18] and in [19] was “inactive” in each case.
For the molecule `Cc1c(Cl)cccc1Nc1ncccc1C(=O)O`, the Potency entry in assay [1], in assay [2], in [3], in assay [4], in [5] and in assay [6] was “inactive” each time. The Potency entry in assay [7], in [8], in assay [9], in [10], in assay [11] and in assay [12] was “inactive” throughout. For the same molecule, the Potency result in assay [13], in assay [14], in assay [15], in assay [20], in assay [16] and in [17] was “inactive” in each case. The Potency entry in assay [18] and in [19] was “inactive” throughout.
For the molecule `CCC(C)[C@@H](N)C(=O)O` (some centres undefined), the Potency entry in [1], in assay [2], in assay [3], in assay [4], in assay [5] and in [6] was “inactive” each time. For the same molecule, the Potency entry in [7], in assay [8], in [9], in assay [10], in assay [11] and in assay [12] was “inactive” throughout. The Potency result in assay [13], in assay [14], in [15], in assay [20], in assay [16] and in assay [17] was “inactive” in each case. For the same molecule, the Potency result in assay [18] and in assay [19] was “inactive” in each case.
`FC(F)(F)COCC(F)(F)F`: the Potency entry in assay [1], in assay [2], in assay [3], in assay [4], in assay [5] and in assay [6] was “inactive” each time. Also, the Potency entry in [7], in assay [8], in [9], in assay [10], in [11] and in assay [12] was “inactive” in each case. Moreover, the Potency result in assay [13], in assay [14], in assay [15], in [16], in assay [17] and in [18] was “inactive” in each case. For the same molecule, the Potency entry in assay [19] was “inactive”.
Regarding `O=[N+]([O-])c1c(Cl)cccc1-c1c[nH]cc1Cl`, the Potency entry in assay [1], in assay [2], in [3], in assay [4], in assay [5] and in assay [6] was “inactive” each time. For the same molecule, the Potency result in [7], in assay [8], in assay [9], in assay [10], in [11] and in [12] was “inactive” throughout. Moreover, the Potency entry in [14], in assay [15], in assay [20], in assay [16], in assay [17] and in assay [18] was “inactive” throughout. For the same molecule, the Potency entry in [19] was “inactive”.
